Sampled rows, rich in hits. Any-hit rate of the full collection: about 10%.
GPT2 inhibitor = Primary qHTS assay for inhibitors of Glutamate pyruvate transaminase 2 (GPT2); Alanine aminotransferase 2 (Homo sapiens), Q8TD30; Recombinant GPT2, coupled pyruvate oxidase/HRP Amplex Red fluorescence; Potency, µM (titrated, usually from 57.7 µM), for the others: at the top dose activity change, negative = inhibition, usual class: inhibitors; hit rate 0.25% among 100,000; note: nearly all actives have a fitted effect of over 60% in size
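Inhibition is scored from Amplex Red fluorescence generated when pyruvate oxidase and HRP act on pyruvate released by GPT2. Reactions contain 10ng/uL enzyme, 250uM a-KG and 2mM L-alanine and run 30 min at room temperature.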
3T3 cytotox = Cytotoxic Profiling in NIH 3T3 Cell Line of Diverse Libraries Using Quantitative High-Throughput Screening. NIH 3T3 viability, CellTiter-Glo ATP luminescence, 48-72 h. Potency, µM (top dose mostly 96.7 µM), for inactives: top-dose activity change, negative = cytotoxicity, usual class: inhibitors. hit rate 4.3% among 94,000; note: nearly all actives have a fitted effect of over 55% in size
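NIH 3T3 cells at 400 cells/well received 23 nL of compound by pintool and were incubated 48 or 72 h at 37 °C. Viability was read as ATP-coupled CellTiter-Glo luminescence.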
NPR1 antag = Natriuretic polypeptide receptor (hNpr1) antagonism - Primary qHTS; Atrial natriuretic peptide receptor 1 (Homo sapiens), P16066; HEK293 hNpr1 GloSensor cGMP, ANP-stimulated luminescence; AID 1347048, 2019; hit rate 1.6% among 76,000; Potency, µM (highest dose often 46.3 µM), for inactives: at the top dose activity change, negative = inhibition, hits mostly inhibitors; calls by dose curve; note: nearly all actives have a fitted effect of over 60% in size
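HEK293 cells stably expressing human Npr1 and cGMP GloSensor pGS-40F, loaded 2 h with 2% GloSensor reagent, given compound 30 min at room temperature. Luminescence read before and 20 min after 0.1 nM hNppA.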
HEK293 tox = Cytotoxic Profiling in HEK 293 Cell Line of Diverse Libraries Using Quantitative High-Throughput Screening | Potency, µM (series often up to 115 µM), for the others: at the top dose activity change, negative = cytotoxicity, actives largely listed as inhibitors | hit rate 6.6% among 94,000 | HEK 293 viability, ATP luminescence (CellTiter-Glo), 48-72 h; note: nearly all actives have a fitted effect of over 60% in size
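250 HEK 293 cells/well; compound by pintool; incubated 48 or 72 hr at 37 degree Celsius; CellTiter-Glo added, 10 min RT, luminescence imaged.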
FLuc inh = Firefly luciferase inhibition profiling of diverse chemical library using quantitative high-throughput screening; Luciferin 4-monooxygenase (Photinus pyralis), P08659; purified P. pyralis luciferase, luminescence, biochemical; Potency, µM (series often up to 115 µM), hits mostly inhibitors; hit rate 2.5% among 76,000; note: nearly all actives have a fitted effect of over 65% in size
Target sequence (P08659 whole entry, looked up): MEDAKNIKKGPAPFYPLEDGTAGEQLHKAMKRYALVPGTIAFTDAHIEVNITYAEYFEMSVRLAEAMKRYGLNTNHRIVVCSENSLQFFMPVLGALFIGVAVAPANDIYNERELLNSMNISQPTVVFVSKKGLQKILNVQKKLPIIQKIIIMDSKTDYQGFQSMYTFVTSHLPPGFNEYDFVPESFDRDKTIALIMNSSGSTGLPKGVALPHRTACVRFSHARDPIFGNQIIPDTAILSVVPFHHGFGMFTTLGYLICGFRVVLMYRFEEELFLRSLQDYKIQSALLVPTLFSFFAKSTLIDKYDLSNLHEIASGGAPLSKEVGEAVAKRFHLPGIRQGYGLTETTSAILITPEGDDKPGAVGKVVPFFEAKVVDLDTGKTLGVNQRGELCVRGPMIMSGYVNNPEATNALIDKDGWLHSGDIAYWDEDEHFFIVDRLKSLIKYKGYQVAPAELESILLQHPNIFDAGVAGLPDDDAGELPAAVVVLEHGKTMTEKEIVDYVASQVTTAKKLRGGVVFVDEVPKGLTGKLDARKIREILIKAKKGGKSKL
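Biochemical qHTS: compound (6-point titration) added to 10uM D-luciferin plus 10uM ATP in Tris acetate pH 7.5 buffer with Mg, Tween-20 and BSA, then purified enzyme at 10nM; light output imaged.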
* hit, by the source's call; i = inactive; ? = inconclusive; . = no result given; [ ] = dose if it differs, or a comment. Unless noted, calls come from the whole dose curve; as a rule, active = well fitted curve in the direction sought with a large enough effect; inconclusive = small, poorly fitted or top-dose-only effect, or another doubt; inactive = no such curve, though single readings can be large; an effect the other way counts as inactive or inconclusive. % is set by controls: 0 for no effect and ±100 for the full control effect; potency is the fitted concentration of half-maximal effect.

SMILES	GPT2 inhibitor	3T3 cytotox	NPR1 antag	HEK293 tox	FLuc inh
COc1ncccc1-c1cnc2[nH]cc(CC(N)=O)c2c1	4%[88.5 µM]	?	-4%[70.6 µM]	-10%[230 µM]	i
O=C(COc1ccccc1)Nc1ccc2c(c1)CN(CCc1ccc(F)cc1)C(=O)CO2	i	?	16µM*	?	?
CC1(C(=O)NCc2ccsc2)CCOCC1	0%[88.5 µM]	1%[174 µM]	.	-3%[230 µM]	.
CCc1ccc(CNC(=O)CCC2CCCN(S(=O)(=O)c3ccccc3C)C2)cc1 (stereo not drawn)	-2%	?	-26%	40µM*	i
COc1ccc(OC)c(S(=O)(=O)N[C@H]2CO[C@H]3[C@@H]2OC[C@H]3OC(=O)Nc2cccc(C(C)=O)c2)c1	1%	-3%	2%	-5%	i
C[C@H](C(=O)N1Cc2ccccc2CC2(CCN(CC3CCNCC3)CC2)C1)c1ccccc1	-1%	14µM*	.	?	.
N#Cc1cc(CN2CCCC(C(=O)Nc3cccc(-c4ccc(F)cc4)c3)C2)c[nH]1 (stereo not drawn)	-9%	18µM*	-25%	25µM*	i
Clc1ccccc1C1Cn2cnc(-c3nc(-c4ccccn4)no3)c2CO1 (stereo not drawn)	-1%	?	-14%	?	25µM*
COc1ccc(C(=O)N2CCc3cn(C)c4cccc(c34)C2)c(C)c1	-6%	?	3%	22µM*	i
CN(Cc1cc(C[C@@H]2C[C@H](NC(=O)C(C)(C)C)C2(C)C)no1)c1ccccc1	-7%[88.5 µM]	?	?	89µM*	i
CCOc1ccc(NC(=O)c2nnn3cc(C)[nH]c(=O)c23)cc1	-2%	-8%	-4%	3%	?
CCOc1ccc(-c2cc3c(=O)n(CCNC(=O)c4ccoc4)ccn3n2)cc1	i	-25%	-5%	45µM*	20µM*
COc1ccc2c(c1)C=C(CN1CCC(CO)(Cc3ccccc3Cl)CC1)CO2	-22%	?	?	18µM*	i
CCOC(=O)C1=CN(Cc2ccccc2)S(=O)(=O)N=C1C	-6%	?	-13%	-24%	i
Cn1cccc1CN1CC(N2CCc3ccccc32)C1	i	-5%[138 µM]	.	-12%[172 µM]	.
COc1ccc(CN2Cc3[nH]cnc3C[C@H]2c2nc(-c3ccccn3)no2)cc1	i	?	-18%[70.6 µM]	?	35µM*
Cc1ccccc1CC(=O)N1CCN(C(=O)c2nnn3c2COC(c2ccccc2)C3)CC1 (stereo not drawn)	i	-5%	0%	-19%	i
COCCN1C(=O)[C@@H]2C[C@@H](CN2C2CCCC2)Oc2ccccc21	4%[88.5 µM]	-30%[138 µM]	-12%[70.6 µM]	?	i
CCCNC(=O)[C@@H]1Cc2c[nH]c3cccc(c23)[C@H](CC(C)C)N1	4%[88.5 µM]	?	-2%[70.6 µM]	50µM*	i
COc1cccc(CN2CCC3(CC2)c2[nH]c4ccccc4c2CCN3C)c1	i	22µM*	0%	25µM*	i
O=C(c1cccc(OC(F)(F)F)c1)N1CCN(c2cc(-c3ccc(F)cc3)[nH]n2)CC1	-3%	35µM*	?	?	i
O=C(NCC1CC1)C1CCCN(c2ccnc3ccnn23)C1 (stereo not drawn)	5%[88.5 µM]	-19%[138 µM]	.	3%[172 µM]	.
CC1Oc2ccc(NC(=O)c3ccc(Cl)cc3)cc2CN(C(C)C)C1=O (stereo not drawn)	i	40µM*	?	?	i
COc1ccc(NC(=O)C2(C)CCc3cnc(NCc4ccccc4)nc32)cn1 (stereo not drawn)	-3%[88.5 µM]	13µM*	-1%[70.6 µM]	?	i
O=C(C1CCCN(C(=O)C2CC2)C1)N1CCC(N2CCOCC2=O)CC1 (stereo not drawn)	4%	-14%	.	-2%	.
SMILES	GPT2 inhibitor	3T3 cytotox	NPR1 antag	HEK293 tox	FLuc inh
O=C(CCC1CCCN(S(=O)(=O)c2cccc(F)c2)C1)NCC1CC1 (stereo not drawn)	?	-24%	-30%	-31%	i
C[C@@H]1CN(C(=O)c2ccc3c(c2)NC(C)(CCCCc2ccccc2)CO3)C[C@H](C)O1 (stereo partly drawn)	-16%[88.5 µM]	?	?	?	i
Cc1ccc(OCCC2CCN(C(=O)c3cc(CN4CCOCC4)on3)C2)cc1 (stereo not drawn)	i	-17%	?	79µM*	i
CCCCn1c(=O)c(C(=O)NC2CCCc3ccccc32)nc2cccnc21 (stereo not drawn)	i	35µM*	.	40µM*	.
COc1cccc(C(CC(=O)NCCc2ccc(OC)c(OC)c2)c2c[nH]c3ccccc23)c1 (stereo not drawn)	-1%	?	?	45µM*	i
COc1cccc(-c2cc3c(ccn3Cc3cccnc3)c(C3=CCOCC3)n2)c1OC	?	71µM*	0%[70.6 µM]	100µM*	i
CC1=C[C@@H](CN2CCN(CCO)CC2)[C@H](C(C)C)C[C@H]1Cc1nnc(-c2ccccc2F)o1	-4%	?	1%	?	i
O=C(Cc1ccc(N(Cc2ccccc2)C(=O)c2ccco2)cc1)Nc1ccccc1	i	?	-15%	35µM*	?
COC(=O)CN1C(=O)[C@@H]2C[C@@H](O)CN2C2(CNC2)C1=O	-9%[88.5 µM]	-33%[230 µM]	-3%[70.6 µM]	i	i
CCN(Cc1ccncc1)C(=O)c1ccc(C2CCNC2)cc1 (stereo not drawn)	-2%	2%	-1%	-27%	i
Cc1cc(C)cc(-c2ccc(CN3CC4CCC(C3)N4c3ccc(C(F)(F)F)cc3)cc2)c1	-13%	-18%	.	-3%	.
COc1cccc(Nc2ccnc(N3CCN(C(C)=O)CC3)n2)c1	i	?	.	-20%[172 µM]	.
CN1CCC2(C1)CN(CC1CCOCC1)c1ccc(C(=O)NCCOc3ccccc3)cc12 (stereo not drawn)	i	32µM*	-1%	?	i
Cc1cn2nc(C(=O)NCc3ccc(C(C)C)cc3)cc2c(=O)[nH]1	1%	-30%	11%	?	14µM*
O=c1n(CCN2CCCN([S+](=O)([O-])c3ccccc3)CC2)nc2n1CCCC2	.	-22%	.	-5%	.
Cc1ccccc1-c1cc(O)c2c(c1)CN(Cc1nccn1C)CCO2	2%	-29%	-8%	?	i
CNC(=O)[C@@H]1C[C@@H](n2cc(CNC(=O)Nc3ccc(Cl)cc3)nn2)CN1	2%	-11%	-2%	?	i
Cc1ccc(Nc2ccnc(N3CCC(NC(=O)C(C)(C)C)CC3)n2)cc1	i	?	.	?	.
Cc1nc(-c2ccc(F)cc2)n(Cc2nc(-c3ccc(Cl)cc3)oc2C)c(=O)c1CCO	3%	-18%	-10%	-6%	i
Cc1nnc(-c2cc(-c3cccc(F)c3)ccn2)n1CCN1CCOCC1	2%[88.5 µM]	22µM*	-1%[70.6 µM]	?	i

Assay outcomes deposited in PubChem BioAssay by National Center for Advancing Translational Sciences (NCATS).
